# KCNQ2 enhance – potentiators of rat KCNQ2 potassium channel; AID 2239; CHO-K1 KCNQ2, FluxOR thallium flux fluorescence; hits give high values; O88943; 310,000 tested, 0.54% active; B-score at 10 µM;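 active means fluorescence ratio B-score at least 3 SD of library B-scores, with initial fluorescence B-score within 3 of them, cut at about 5.3 in these data; same plate scores as AID 2156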;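 further: B-score of peak minus minimum over baseline fluorescence ratio after K+ and Tl+ stimulus; positive B-score means potentiation of KCNQ2 with more thallium influx and brighter signal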
# KCNQ2 inh – blocks the rat KCNQ2 potassium channel; CHO-K1 KCNQ2, FluxOR thallium flux, 20 min; hits give low values; B-score at 10 µM; 310,000 tested, 1.1% active;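 active means fluorescence ratio B-score at most minus 3 library SDs, with starting brightness B-score within 2 library SDs, cut at about -5.5 in these data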
# Active calls of the source: *; i = inactive; nt = no result given. Rows were chosen to be rich in hits. Some 1.6% of all compounds tested hit in one or more screens of this group.
SMILES,KCNQ2 enhance,KCNQ2 inh
C=CCn1c(SCC(=O)NC(C)(C)C)nnc1-c1ccccc1O,nt,i
Cc1ccc(OCc2nnc(SCC(=O)C(C)(C)C)n2Cc2ccco2)cc1,-7,-7*
Cc1cc(C)n2nc(NCc3cccc(Br)c3)nc2n1,-6.7,-6.7*
CCCCCCSc1ccc([C@H]2N[C@@](C)(C(=O)OC)[C@H]3C(=O)N(CC)C(=O)[C@@H]23)cc1,nt,i
O=C(Cc1ccccc1)NC1CCSc2ccccc21 (stereo not given),-5.8,-5.8*
O=C1OC(c2ccccc2)=C/C1=C/N1CCCCC1,nt,i
COc1ccc(C(=O)N2CCN(C)C(=O)[C@@H]2C)cc1OC1CCN(C(C)C)CC1,0.12,i
Cc1ccccc1NC(=O)CSCc1nc(N)nc(Nc2ccccc2C)n1,5.7*,i
Nc1nc(SCC(=O)Nc2ccc(Oc3ccccc3)cc2)n[nH]1,4,i
CN(C(=O)CC1C(=O)NCCN1Cc1ccccc1C(F)(F)F)C1CCOCC1 (stereo not given),nt,i
CC(C)CCNC(=S)Nc1ccc(Br)cc1,5.3*,i
COc1cccc(-c2noc(C3CCCN(S(=O)(=O)c4cccc(Cl)c4C)C3)n2)c1 (stereo not given),-6,-6*
C/C(=N\Nc1nc(N2CCCCC2)nc(N2CCOCC2)n1)c1cccs1,-7.6,-7.6*
COc1ccccc1OCC(O)Cn1nc(C)cc1C (stereo not given),nt,i
COc1ccc(CC(NC(C)=O)C(=O)NC2CCN(S(=O)(=O)c3ccc(NC(C)=O)cc3)CC2)c(OC)c1 (stereo not given),nt,i
CSc1nnc([C@@H]2CCCN2C(=O)OC(C)(C)C)o1,nt,i
CCC(NC(=O)C1CCCC1)c1ccccc1 (stereo not given),nt,i
COc1ccc(OC)c(CCNC(=O)Cn2sc3nc(C)cc(C)c3c2=O)c1,-9.3,-9.3*
COCCn1c(SCC(=O)NC2CCCC2)nc2c(c1=O)SCC2,1.4,i
COc1ccccc1NS(=O)(=O)c1ccc(Cl)c(NC(=S)NC(=O)C2CCCC2)c1,nt,i
Cc1ccc(S(=O)(=O)/N=c2\ccc(Cl)cn2C(F)F)cc1,nt,i
CCN(Cc1ccccc1)C(c1ccccn1)c1nnnn1C(C)(C)CC (stereo not given),nt,i
CCN(CC)S(=O)(=O)c1cc(C(=O)Nc2cc(C)[nH]n2)ccc1Cl,0.34,i
N/C(Cc1ccc([N+](=O)[O-])cc1)=N\OC(=O)CC1CCCCC1,8*,i
CCc1ccc(OCC(=O)NNC(=S)NC(=O)C2CCCCC2)c(Br)c1,nt,i
SMILES,KCNQ2 enhance,KCNQ2 inh
O=C(Nc1ccccc1)/C(=C/c1ccc([N+](=O)[O-])cc1)NC(=O)c1ccco1,0.17,i
CCc1ccc2c(CN3CCc4ccccc43)cc(=O)oc2c1,-5.6,-5.6*
O=c1[nH]c2ccccc2cc1CN(Cc1ccco1)S(=O)(=O)c1ccccc1,nt,i
COc1ccc2nc(N=Nc3ccc(O)c4ccccc34)sc2c1,9.3*,i
COc1cccc(OC)c1OCCCOc1cccc2cccnc12,-5.6,-5.6*
Cc1ccc(C)c(OCc2cc(C(=O)N3CC[C@H](O)C3)no2)c1,1.5,i
O=C(COCCOCC(=O)N(c1ccccn1)C1CCCCC1)N(c1ccccn1)C1CCCCC1,0.07,i
O=C(CC1CCCCC1)Nc1ccccc1-c1ccccc1,6.5*,i
CC(Cc1ccccc1)N1C(=O)c2cccc([N+](=O)[O-])c2C1=O (stereo not given),nt,i
Cc1ccc(C(C#N)c2ccc(C(=O)c3ccc(F)cc3)cc2)cc1 (stereo not given),-6.4,-6.4*
Cc1ccc(NC2=C(NC(=O)c3ccccc3)C(=O)c3ccccc3C2=O)cc1Cl,nt,i
c1ccc(COc2ccccc2CNc2nn[nH]n2)cc1,1.1,i
COC(=O)CSc1nnc(CNc2ccc(Cl)cc2)n1Cc1ccccc1,nt,i
COC(=O)c1cc(C(=O)c2ccc(Cl)cc2)n2c(=O)/c(=C\N(C)C)sc12,0.66,i
Cc1ccc(C)c(NC(=O)CN(C)C(=O)c2cc([N+](=O)[O-])ccc2N2CCOCC2)c1,0.91,i
Cc1ccc(-c2nc3c4ccccc4ccn3c2CN2CCCCC2)cc1,nt,i
O=C(CCC(=O)c1cccs1)NCc1cccc(C(F)(F)F)c1,-6.4,-6.4*
Cc1cc(C)c2cccc(N)c2n1,nt,i
CCc1ccc(NC(=O)COc2ccc(F)cc2C(=O)c2cnn(-c3ccccc3)c2)cc1,nt,i
CN1CCN(c2ccc(Cl)cc2NC(=O)/C=C/c2cccc(F)c2)CC1,-6.5,-6.5*
CN(CC(=O)Nc1ccccc1Sc1ccccc1)Cc1nc2ccccc2c(=O)[nH]1,nt,i

# Compound activity from PubChem BioAssay.
